# JMJD2A Tudor inh = blocks the human JMJD2A Tudor domain; O75164; Potency, µM (highest dose often 114 µM), for inactives: at the highest dose activity change, negative = inhibition, usual class: inhibitors; AlphaScreen JMJD2A-Tudor / H3K4me3 peptide binding; 390,000 compounds, 4.4% hits; also: % is scaled to controls: 0 for no effect and ±100 for the full control effect; nearly all actives have a fitted effect of over 50% in size
# G9a block = blocks human histone lysine methyltransferase G9a | Q96KQ7 | G9a H3K9 monomethylation, AlphaScreen, 2 h | Potency, µM (top dose mostly 102 µM), without a hit: top-dose activity, negative = inhibition, actives largely listed as inhibitors | 350,000 compounds, 8.8% hits | AID 504332; also: % is scaled to controls: 0 for no effect and ±100 for the full control effect; nearly all actives have a fitted effect of over 75% in size
#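 G9a (20 nM) was preincubated 15 min with compound, then reacted 2 h at room temperature with 500 nM biotin-H3K9 peptide and 20 µM SAM. Monomethyl-H3K9 detected by AlphaScreen using anti-H3K9me1 antibody.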
# 12-LOX inh = blocks human arachidonate 12S-lipoxygenase | Potency, µM (top dose mostly 108 µM), for the others: at the highest dose activity change, negative = inhibition, usual class: inhibitors | AID 1671190 | purified 12hLO, xylenol orange hydroperoxide absorbance | P18054 | 580,000 compounds, 1.1% hits; also: % is scaled to controls: 0 for no effect and ±100 for the full control effect
#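 Hydroperoxide product was detected by ferrous iron/xylenol orange as the 573 to 405 nm absorbance ratio. Arachidonic acid at 40 uM (final) was turned over for 30 min at room temperature by 150 nM human 12hLO, pH 7.0 Hepes buffer, after 15 min compound preincubation.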
# HP1b binding inh = inhibitors of HP1-beta chromodomain binding to methylated histone tails. AlphaScreen HP1-beta / biotin-H3K9me3 peptide binding. Potency, µM (doses to about 114 µM), without a hit: at the highest dose activity change, negative = inhibition, most hits filed as inhibitors. AID 540317. P83916. 390,000 compounds, 0.56% hits; also: nearly all actives have a fitted effect of over 70% in size
#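 HP1-beta protein (50 nM final) preincubated 30 min at room temperature with biotinylated H3(1-18)K9me3 peptide (50 nM) in PBS pH 7.4, 0.01% Tween-20, then compound added for 30 min. AlphaScreen streptavidin donor/nickel chelate acceptor beads (10 ug/mL final), 30 min dark, luminescence read.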
# PLK1 PBD inh = inhibitors of human PLK1 polo-box domain binding. Potency, µM, inactives show max response, negative = inhibition, hits mostly inhibitors. P53350. AID 720504. 360,000 compounds, 2.8% hits. Plk1 PBD binding of FITC phosphopeptide, fluorescence polarization; also: series mostly up to about 57 µM; % is scaled to controls: 0 for no effect and ±100 for the full control effect; nearly all actives have a fitted effect of over 65% in size
# Target sequence (P53350 whole entry, looked up, the tested form may be a part): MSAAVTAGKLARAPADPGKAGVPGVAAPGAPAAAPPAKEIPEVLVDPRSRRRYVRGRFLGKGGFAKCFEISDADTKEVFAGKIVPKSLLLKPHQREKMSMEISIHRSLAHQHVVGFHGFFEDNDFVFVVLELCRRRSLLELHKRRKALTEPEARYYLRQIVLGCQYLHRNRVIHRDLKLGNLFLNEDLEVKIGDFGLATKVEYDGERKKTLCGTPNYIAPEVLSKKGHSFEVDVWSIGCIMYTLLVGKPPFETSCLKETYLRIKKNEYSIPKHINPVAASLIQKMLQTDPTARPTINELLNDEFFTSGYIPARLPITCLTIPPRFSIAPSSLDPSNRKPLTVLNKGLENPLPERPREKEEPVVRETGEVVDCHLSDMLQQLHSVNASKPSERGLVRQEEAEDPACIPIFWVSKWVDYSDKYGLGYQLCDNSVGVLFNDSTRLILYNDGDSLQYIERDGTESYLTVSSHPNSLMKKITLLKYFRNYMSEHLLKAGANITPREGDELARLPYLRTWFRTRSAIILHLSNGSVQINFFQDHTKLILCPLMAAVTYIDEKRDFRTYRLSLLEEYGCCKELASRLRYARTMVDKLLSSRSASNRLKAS
# BAZ2B inh = BAZ2B (human) inhibition. 360,000 compounds, 4.4% hits. AID 504333. AlphaScreen BAZ2B-H3K14Ac peptide displacement. Potency, µM (series often up to 114 µM), inactives show at the top dose activity change, negative = inhibition, hits mostly inhibitors. Q9UIF8; also: % is scaled to controls: 0 for no effect and ±100 for the full control effect; nearly all actives have a fitted effect of over 60% in size
#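 Multi-concentration screen (max 110 uM) measuring displacement of acetylated histone H3 peptide from BAZ2B by AlphaScreen, using 50 nM protein, 50 nM peptide and 10 ug/mL streptavidin donor plus Ni-chelate acceptor beads.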
# Starred values were filed as active, the others as inactive; ? = inconclusive; / = not tested or not shown; ! = a repeat was not active; [ ] = remark or other dose. In the library only some 9% were active in any assay of this set; here they are far more common. Calls follow the shape of the dose curve; as a rule, active = well fitted curve in the direction sought with a large enough effect; inconclusive = small, poorly fitted or top-dose-only effect, or another doubt; inactive = no such curve, though single readings can be large; an effect the other way counts as inactive or inconclusive. Potency is read from the fitted curve at half-maximal effect.
SMILES,JMJD2A Tudor inh,G9a block,12-LOX inh,HP1b binding inh,PLK1 PBD inh,BAZ2B inh
N#C/C(=C\c1coc2ccc(O)cc2c1=O)C(=O)Nc1nc2ccccc2s1,63.1µM*,?,11.2µM*,?,?,?
O=C(CSc1ccccn1)Nc1ccc2c(c1)oc1ccccc12,0.3%,-19.7%[59 µM],-9.1%,34.7%,3.9%,1.8%
COc1ccc(OC)c(-c2nnc(SCC(=O)NC3CCCCC3)o2)c1,-10.6%,44.7µM*,404.2%,60.2%,-6.7%,3.5%
Cc1ccc(CN(CC(=O)NC2CCCC2)C(=O)CSc2nnc(COc3ccccc3)o2)cc1,-27.1%,31.6µM*,-18.5%,?,29.9µM*,47.0%
CS(=O)(=O)c1ccccc1C(=O)N1CCN(S(=O)(=O)c2ccc(C3CCCCC3)cc2)CC1,-31.7%,50.1µM*,-6.6%,7.1%,-4.5%,-32.1%
O=C(CN(Cc1ccccc1)C(=O)CSc1nnc(COc2ccccc2)o1)NC1CCCC1,-11.6%,10µM*,-0.8%,-7.7%,?,-1.7%
O=C(Nc1nc2ccccc2[nH]1)C1CCN(C(=O)c2ccc(F)cc2)CC1,?,39.8µM*,5.8%,12.0%,-3.3%,3.6%
Cc1cn2nnc(C(=O)N3CCC(C(=O)Nc4ccc(F)c(Cl)c4)CC3)c2c(=O)[nH]1,/,/,13.4%,/,/,/
CCC1Nc2cc(Cl)c(S(N)(=O)=O)cc2S(=O)(=O)N1 (configuration not stated),/,3.0%[59 µM],-8.4%[22.9 µM],/,/,/
N#C/C(=C\c1ccc(OCc2ccc(Br)cc2)cc1)C(=O)Nc1cccc(C(=O)O)c1,39.8µM*,?,-18.9%,-2.5%,21.2µM*,56.2µM*
Cc1ccccc1OCC(=O)NNC(=S)NC(=O)c1ccccc1[N+](=O)[O-],4.8%,-11.3%[59 µM],1.8%,-5.4%,-12.8%,1.3%
CCN(Cc1ccccc1)C(=O)CSc1ncn[nH]1,-21.2%,44.7µM*,?,-3.2%,-13.4%,-5.1%
CC(C)(C)c1ccc(NC(=O)C(=O)C2C(=O)Nc3ccccc32)cc1 (configuration not stated),-14.3%,-6.9%,-5.0%,35.4%,-8.0%,13.1%
COC(=O)CCC(=O)c1cc(OC)ccc1OC,/,/,6.0%,/,/,/
COc1ccc(/C=C2\CCCC(C(=O)C(F)(F)F)=C2O)cc1OC,/,8.91µM*,/,/,/,?
Cc1ccc2nc(CSc3nnc(Cc4cccs4)n3C3CCCCC3)cc(=O)n2c1,-26.7%,?,-25.1%[57.4 µM],45.8%,-27.0%,-1.8%
O=c1[nH]n2c(=O)c3c([nH]c2c1N=Nc1cccc(Cl)c1)CCCC3,?,?,?,-31.5%,?,?
COC1=C(N)C(=O)c2nc(-c3nc(C(=O)O)c(C)c(-c4ccc(OC)c(OC)c4O)c3N)ccc2C1=O,89.1µM*,?,/,-22.7%,-25.6%,1.6%
COc1ccc(Br)cc1/C=C/C(=O)NC(=S)Nc1ccc(Cl)c(C(=O)O)c1,-29.9%,31.6µM*,?,-5.4%,-17.5%,?
Cc1ccc(N2C(=O)CS/C2=C(\C(Cl)=C(Cl)Cl)[N+](=O)[O-])cc1,39.8µM*,20µM*,?,?,-20.5%,44.7µM*
CC1CCc2c(sc(/N=C/N(C)C)c2C#N)C1 (configuration not stated),-30.8%,22.4µM*,-4.8%,-3.7%,-3.6%,39.8µM*
CCOC(=O)c1c(C)[nH]c(C)c1S(=O)(=O)N1CCCC(C(=O)N2CCN(c3cc(C)ccc3C)CC2)C1 (configuration not stated),?,-33.0%[59 µM],?,-20.8%,/,44.7µM*
CCOC(=O)c1ccc(Nc2cnc3ccccc3n2)cc1,-3.5%,65.4%[12.7 µM],29.1%,36.6%,1.0%,-17.4%
CCC(=O)c1ccc(OCC(=O)c2ccc3c(c2)NC(=O)CO3)cc1,-14.2%,/,6.8%,6.2%,?,0.9%
CC(=O)C1=C(O)C(=O)N(Cc2cccnc2)C1c1ccccc1 (configuration not stated),-7.2%,?,-25.9%,41.0%,1.1%,1.3%
SMILES,JMJD2A Tudor inh,G9a block,12-LOX inh,HP1b binding inh,PLK1 PBD inh,BAZ2B inh
C=CCNc1nc(-c2sc(NC(=O)CC)nc2C)cs1,-29.7%,8.91µM*,?,-3.4%,?,?
CCN(CC)c1ccc(/C=N/NC(=O)CNC(=O)c2ccc3c(c2)OCCO3)cc1,-32.6%,44.7µM*,8.1%,0.4%,-4.5%,-31.0%
C/C=C/C(=O)NCCc1ccc(OC)c(OC)c1,-12.8%,?,3.3%,16.3%,-7.4%,-13.3%
Cc1ccc(S(=O)(=O)Nc2ccc3c(c2)CN(CCc2ccc(F)cc2)C(=O)C(C)O3)cc1F (configuration not stated),/,/,28.2µM*,/,/,/
Cc1cc(Cl)c(OCCCN2CCCCC2)c(Br)c1,28.2µM*,?,?,?,-3.0%,50.1µM*
COc1ccc(C(=O)Nc2nc3ccccc3s2)cc1OC,-15.4%,/,-11.9%,33.8%,4.1%,3.3%
N#C/C(=C\c1ccc(OCc2ccc(F)cc2)cc1)C(=O)Nc1cccc(C(=O)O)c1,-30.5%,-8.2%[12.7 µM],-23.3%,21.7%,?,79.4µM*
CCOC(=O)N1CCN(C(=O)C2CCN(C(=O)c3ccccc3C)CC2)CC1,7.08µM*,/,?,7.94µM*,3.36µM*,/
COc1ccc(NC(=O)CN(C)CC(=O)N2CCCCCC2)cc1,14.1µM*,56.2µM*,-5.2%,24.1%,-5.7%,26.9%
O=C(O)Cc1ccc(C(=O)c2ccc(F)cc2)s1,-0.3%,?,0.0%,45.2%,-0.6%,5.5%
S=C(NCc1ccc(Cl)cc1)Nc1ccc(Nc2ccccc2)cc1,/,/,17.8µM*,/,/,/
CCOC(=O)c1ccccc1-c1csc(NS(=O)(=O)c2ccc(Cl)cc2)n1,-10.5%,-35.4%[59 µM],-13.3%,20.0%,?,56.2µM*
CN(CC(=O)Nc1ccc(Cl)cc1)CC(=O)Nc1cccc(Br)c1,-5.6%,44.7µM*,-8.6%,34.7%,2.1%,0.7%
COc1ccc(CC(C(=O)Nc2ccc(OC)cc2)c2nn[nH]n2)cc1 (configuration not stated),-1.3%,/,4.47µM*,40.2%,3.5%,?
Cc1cc[n+](CC(=O)c2ccc(NC(=O)c3ccccc3)cc2)cc1,-11.9%,?,3.6%,24.6%,-0.1%,3.9%
CCC(=O)N(Cc1cc(=O)[nH]c2ccccc12)c1ccccc1OC,-22.0%,-8.5%,45.4%,-8.3%,?,-0.3%
CN(C)CCCC1(c2ccc(F)cc2)OCc2cc(C#N)ccc21 (configuration not stated),-22.3%,70.8µM*!,-2.1%,10.4%,-3.8%,-2.1%
CN(C)c1ccccc1C(=O)c1ccccc1N(C)C,?,-49.4%[2.33 µM],?,-20.7%,8.1%,-34.5%
COc1cccc(CN2CCSCC2)c1OC,20µM*,/,?,?,-11.3%,79.4µM*
Cc1oc(-c2ccccc2Cl)nc1CS(=O)CC(=O)NC1CC1 (configuration not stated),23.3%,-2.2%,0.0%,60.0%,-0.1%,-3.0%
